Reference: PubChem BioAssay (NCI)
The panel holds about 79,000 compounds, 15% with a hit somewhere; the sample as a whole holds those more often. Activity calls are given as the source filed them. Rule as the data show it: active = growth inhibition above about 70%; inactive = the rest.

Tests used:
[1] = NCI Yeast Anticancer Drug Screen. Data for the wt1 strain (AID 149);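 also: 0% = growth of vehicle-treated wt1 cultures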; details: S. cerevisiae wt1 strain (SPY 50644) growth inhibition, hits give high values
Procedure, shortened: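 Compounds are added to wt1 yeast cultures. Growth is then measured. Inhibition is expressed relative to vehicle-treated controls.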

[2] = NCI Yeast Anticancer Drug Screen. Data for the rad50EPP+ strain (AID 151);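 also: 0% = growth of vehicle-treated control cultures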; details: S. cerevisiae rad50 mutant strain, hits give high values
Procedure, shortened: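 Genetically defined yeast (rad50EPP+, DNA damage repair alteration) is grown with compound, and inhibition of growth is expressed relative to vehicle-treated controls.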

[3] = NCI Yeast Anticancer Drug Screen. Data for the mgt1 strain (AID 153); details: S. cerevisiae mgt1 mutant growth inhibition, hits give high values
Procedure, shortened: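 In the mgt1 strain, test compounds were added and growth inhibition was determined relative to vehicle-treated controls.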

[4] = NCI Yeast Anticancer Drug Screen. Data for the rad50 strain (AID 155);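 also: 0% = growth of vehicle-only cultures of the same strain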; details: S. cerevisiae rad50 strain growth inhibition, hits give high values
Procedure, shortened: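 Inhibition values express reduced yeast growth in compound-treated cultures relative to vehicle-treated controls.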

[5] = NCI Yeast Anticancer Drug Screen. Data for the mec2-1 strain (AID 157); details: S. cerevisiae mec2-1 strain, hits give high values
Procedure, shortened: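 Each compound was tested on mec2-1 yeast, a strain altered in DNA damage repair or cell cycle control. Growth inhibition is reported relative to vehicle.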

[6] = NCI Yeast Anticancer Drug Screen. Data for the rad14 strain (AID 159);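 also: 0% = growth of vehicle-treated control cultures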; details: S. cerevisiae rad14 strain growth inhibition, hits give high values
Procedure, shortened: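 A mutant yeast strain defective in DNA damage repair is treated with compound; inhibition of its growth is scored against untreated, vehicle-exposed cultures.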

[7] = NCI Yeast Anticancer Drug Screen. Data for the sgs1 mgt1 strain (AID 161);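 also: 0% = growth of cultures given vehicle only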; details: S. cerevisiae sgs1 mgt1 strain, hits give high values
Procedure, shortened: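 Mutant yeast exposed to compound; growth scored against vehicle-only wells.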

[8] = NCI Yeast Anticancer Drug Screen. Data for the CLN2oe strain (AID 163);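 also: 0% = growth of vehicle-only control cultures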; details: S. cerevisiae CLN2oe strain, hits give high values
Procedure, shortened: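 First, the altered yeast strain was treated with each compound; second, its growth was measured; finally, inhibition was derived by comparison with vehicle controls.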

[9] = NCI Yeast Anticancer Drug Screen. Data for the cln2 rad14 strain (AID 165);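 also: 0% = growth equal to vehicle treated cultures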; details: S. cerevisiae cln2 rad14 strain, hits give high values
Procedure, shortened: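 Test compounds were added to cln2 rad14 yeast cultures; inhibition of growth was then determined by comparison with vehicle treatment.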

[10] = NCI Yeast Anticancer Drug Screen. Data for the mlh1 strain (AID 171);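 also: 0% = growth of vehicle-treated control cultures of the same strain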; details: S. cerevisiae mlh1 strain growth inhibition, hits give high values
Procedure, shortened: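 Inhibition values reflect reduced yeast growth in the presence of compound, referenced to vehicle controls, using a strain chosen for its alteration in DNA repair or cell cycle control.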

[11] = NCI Yeast Anticancer Drug Screen. Data for the sgs1 strain (AID 173);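 also: 0% = growth of vehicle-only control cultures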; details: S. cerevisiae sgs1 mutant, hits give high values
Procedure, shortened: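 Vehicle-treated cultures served as reference for growth inhibition of a yeast strain altered in DNA damage repair or cell cycle control after compound exposure.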

[12] = NCI Yeast Anticancer Drug Screen. Data for the mlh1 rad18 strain (AID 175); details: S. cerevisiae mlh1 rad18 strain growth inhibition, hits give high values
Procedure, shortened: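 Inhibition values reflect reduced growth of mutant yeast versus vehicle-treated controls following compound exposure; the mutations affect DNA damage repair.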

[13] = NCI Yeast Anticancer Drug Screen. Data for the rad18 strain (AID 177); details: S. cerevisiae rad18 mutant growth inhibition, hits give high values
Procedure, shortened: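 Steps: expose repair-mutant yeast to compound; measure growth; express as inhibition relative to vehicle control.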

[14] = NCI Yeast Anticancer Drug Screen. Data for the wt2 strain (AID 169);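 also: 0% = growth of vehicle-treated yeast cultures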; details: S. cerevisiae wt2 strain growth inhibition, hits give high values
Procedure, shortened: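 The panel's yeast strains carry defined changes in DNA repair or cell cycle genes. Each strain is grown with compound, and growth loss is scored relative to vehicle.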

[15] = NCI Yeast Anticancer Drug Screen. Data for the bub3 strain (AID 167); details: S. cerevisiae bub3 mutant strain, hits give high values
Procedure, shortened: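 Steps: expose the mutant yeast strain to compound; grow alongside vehicle-treated cultures; measure growth; express inhibition against the vehicle cultures.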

[16] = at 5.0 µM (retest, dose inferred, filed as 0.5)
[17] = at 50.0 µM (retest, dose inferred, filed as 5.0)

Measured: growth inhibition

CCCCCCCCCCCCOC1C(COCCN2CCCC2)OC2OC(C)(C)OC21 (stereo not drawn)
active: [1]; at 11.0 µM 93% | [1]; at 33.0 µM 99% | [1]; at 100.0 µM 99% | [2]; at 33.0 µM 97% | [2]; at 100.0 µM 98% | [3]; at 11.0 µM 97% | [3]; at 33.0 µM 98% | [3]; at 100.0 µM 98% | [4]; at 11.0 µM 98% | [4]; at 33.0 µM 98% | [4]; [17] 99% | [4]; at 50.0 µM 93% | [4]; at 100.0 µM 98% | [5]; at 11.0 µM 97% | [5]; at 33.0 µM 99% | [5]; [17] 99% | [5]; at 50.0 µM 93.4% | [5]; at 100.0 µM 98% | [6]; at 11.0 µM 98% | [6]; at 33.0 µM 98% | [6]; at 100.0 µM 98% | [7]; [17] 99% | [7]; at 50.0 µM 90.2% | [8]; at 11.0 µM 71% | [8]; at 33.0 µM 98% | [8]; at 100.0 µM 98% | [9]; [17] 97% | [9]; at 50.0 µM 90.3% | [10]; at 11.0 µM 94% | [10]; at 33.0 µM 98% | [10]; at 100.0 µM 98% | [11]; at 11.0 µM 97% | [11]; at 33.0 µM 98% | [11]; at 100.0 µM 98% | [12]; [17] 99% | [12]; at 50.0 µM 90% | [13]; at 11.0 µM 97% | [13]; at 33.0 µM 98% | [13]; at 100.0 µM 97%
inactive: [1]; at 1.2 µM 23% | [1]; at 3.7 µM 15% | [2]; at 1.2 µM 36% | [2]; at 3.7 µM 27% | [2]; at 11.0 µM 2% | [3]; at 1.2 µM 3% | [3]; at 3.7 µM 2% | [4]; at 1.2 µM 5% | [4]; at 3.7 µM 1% | [4]; [16] 13% | [5]; at 1.2 µM 18% | [5]; at 3.7 µM 11% | [5]; [16] 2% | [6]; at 1.2 µM 11% | [6]; at 3.7 µM 14% | [7]; [16] 19% | [8]; at 1.2 µM -5% | [8]; at 3.7 µM 23% | [9]; [16] 42% | [10]; at 1.2 µM 25% | [10]; at 3.7 µM 27% | [11]; at 1.2 µM 22% | [11]; at 3.7 µM 21% | [12]; [16] 16% | [13]; at 1.2 µM 37% | [13]; at 3.7 µM 27%

CCOc1ccccc1N1C(=O)CC(Sc2ccccc2N)C1=O (stereo not drawn)
active: [4]; [17] 75% | [5]; [17] 85% | [12]; [17] 70%
inactive: [1]; at 1.2 µM 12% | [1]; at 3.7 µM 17% | [1]; at 11.0 µM 10% | [1]; at 33.0 µM 15% | [1]; at 100.0 µM 9% | [2]; at 1.2 µM 19% | [2]; at 3.7 µM 8% | [2]; at 11.0 µM 8% | [2]; at 33.0 µM 16% | [2]; at 100.0 µM 25% | [3]; at 1.2 µM 3% | [3]; at 3.7 µM -10% | [3]; at 11.0 µM -13% | [3]; at 33.0 µM -5% | [3]; at 100.0 µM 1% | [4]; at 1.2 µM 13% | [4]; at 3.7 µM 2% | [4]; [16] 39% | [4]; at 11.0 µM 17% | [4]; at 33.0 µM 10% | [4]; at 50.0 µM 0.8% | [4]; at 100.0 µM -20% | [5]; at 1.2 µM 2% | [5]; at 3.7 µM 10% | [5]; [16] 57% | [5]; at 11.0 µM -9% | [5]; at 33.0 µM 0% | [5]; at 50.0 µM -12.4% | [5]; at 100.0 µM -19% | [6]; at 1.2 µM -23% | [6]; at 3.7 µM -23% | [6]; at 11.0 µM -41% | [6]; at 33.0 µM -48% | [6]; at 100.0 µM -55% | [7]; [16] -5% | [7]; [17] 24% | [7]; at 50.0 µM 14.4% | [9]; [16] 39% | [9]; [17] 1% | [9]; at 50.0 µM -13.9% | [14]; at 1.2 µM -2% | [14]; at 3.7 µM -7% | [14]; at 11.0 µM -8% | [14]; at 33.0 µM -7% | [14]; at 100.0 µM -13% | [10]; at 1.2 µM -10% | [10]; at 3.7 µM -18% | [10]; at 11.0 µM -33% | [10]; at 33.0 µM -18% | [10]; at 100.0 µM -24% | [11]; at 1.2 µM 16% | [11]; at 3.7 µM 5% | [11]; at 11.0 µM 6% | [11]; at 33.0 µM 14% | [11]; at 100.0 µM -1% | [12]; [16] 37% | [12]; at 50.0 µM 16.5% | [13]; at 1.2 µM 1% | [13]; at 3.7 µM -12% | [13]; at 11.0 µM -22% | [13]; at 33.0 µM -13% | [13]; at 100.0 µM -24%

Cc1ccc(Cl)c2c(=O)c3ccccc3[nH]c12
inactive: [1]; at 1.2 µM -1% | [1]; at 3.7 µM -3% | [1]; at 11.0 µM -2% | [1]; at 33.0 µM 0% | [1]; at 100.0 µM 5% | [2]; at 1.2 µM 4% | [2]; at 3.7 µM 2% | [2]; at 11.0 µM 12% | [2]; at 33.0 µM 24% | [2]; at 100.0 µM 58% | [3]; at 1.2 µM -2% | [3]; at 3.7 µM -1% | [3]; at 11.0 µM 0% | [3]; at 33.0 µM 0% | [3]; at 100.0 µM 7% | [4]; at 1.2 µM -9% | [4]; at 3.7 µM -44% | [4]; [16] 5% | [4]; at 11.0 µM 14% | [4]; at 33.0 µM 3% | [4]; at 100.0 µM 51% | [5]; at 1.2 µM -1% | [5]; at 3.7 µM -3% | [5]; [16] 4% | [5]; at 11.0 µM -2% | [5]; at 33.0 µM 1% | [5]; [17] 32% | [5]; at 50.0 µM 40% | [5]; at 100.0 µM 11% | [6]; at 1.2 µM 0% | [6]; at 3.7 µM 3% | [6]; at 11.0 µM 4% | [6]; at 33.0 µM 5% | [6]; at 100.0 µM 19% | [7]; [16] 0% | [7]; [17] 34% | [7]; at 50.0 µM 41.3% | [8]; at 1.2 µM -4% | [8]; at 3.7 µM -5% | [8]; at 11.0 µM -4% | [8]; at 33.0 µM -2% | [8]; at 100.0 µM -12% | [9]; [16] -8% | [9]; [17] 9% | [9]; at 50.0 µM 11.2% | [15]; at 1.2 µM -3% | [15]; at 3.7 µM -2% | [15]; [16] -5% | [15]; at 11.0 µM -7% | [15]; at 33.0 µM -1% | [15]; [17] 14% | [15]; at 50.0 µM 27.6% | [15]; at 100.0 µM 4% | [14]; at 1.2 µM 0% | [14]; at 3.7 µM 8% | [14]; at 11.0 µM 1% | [14]; at 33.0 µM 4% | [14]; at 100.0 µM 10% | [11]; at 1.2 µM -2% | [11]; at 3.7 µM 2% | [11]; at 11.0 µM -1% | [11]; at 33.0 µM 4% | [11]; at 100.0 µM 23% | [12]; [16] 2% | [12]; [17] 59% | [13]; at 1.2 µM 1% | [13]; at 3.7 µM 2% | [13]; at 11.0 µM 2% | [13]; at 33.0 µM 7% | [13]; at 100.0 µM 54%
active: [4]; [17] 71% | [4]; at 50.0 µM 84.1% | [12]; at 50.0 µM 71%
